About 2,000 (36%) of roughly 5,500 compounds were called active. Roughly 18% stayed inconclusive and do not appear here. Rule as the data show it: active = normalized growth mostly below about 0.91 (no sharp cut-off); inconclusive = no clear call, values can overlap the other calls; inactive = mostly above about 0.92. The list shows a part of the results.
Experiment: chemical genetic growth profiling, strain panel (AID 1159580);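 also: tested at 20 µM; growth read once vehicle control cultures reached saturation at 30 °C; 1 = growth at the plate median or of vehicle wells; lower values mean less growth of the strain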
Conditions: growth OD
[1] = S. cerevisiae deletion strains, locus YAL013W, strain DEP1, stronger effect = lower value
[2] = S. cerevisiae deletion strains, locus YDR150W, strain NUM1, stronger effect = lower value
[3] = S. cerevisiae deletion strains, locus YGR078C, strain PAC10, stronger effect = lower value
[4] = S. cerevisiae deletion strains, locus YGR229C, strain SMI1, stronger effect = lower value
[5] = S. cerevisiae deletion strains, locus YJR075W, strain HOC1, stronger effect = lower value
[6] = S. cerevisiae deletion strains, locus YMR263W, strain SAP30, stronger effect = lower value
[7] = S. cerevisiae deletion strains, locus YMR307W, strain GAS1, stronger effect = lower value
[8] = S. cerevisiae deletion strains, locus YNL128W, strain TEP1, stronger effect = lower value
[9] = S. cerevisiae deletion strains, locus YNL153C, strain GIM3, stronger effect = lower value
[10] = S. cerevisiae deletion strains, locus YNL322C, strain KRE1, stronger effect = lower value
[11] = S. cerevisiae deletion strains, locus YPL055C, strain LGE1, stronger effect = lower value
[12] = S. cerevisiae deletion strains, locus YPL241C, strain CIN2, stronger effect = lower value
[13] = S. cerevisiae deletion strains, locus YAL040C, strain CLN3, stronger effect = lower value
[14] = S. cerevisiae deletion strains, locus YDR363W, strain ESC2, stronger effect = lower value
[15] = S. cerevisiae deletion strains, locus YER002W, strain NOP16, stronger effect = lower value
[16] = S. cerevisiae deletion strains, locus YNL175C, strain NOP13, stronger effect = lower value
[17] = S. cerevisiae deletion strains, locus YNL197C, strain WHI3, stronger effect = lower value
[18] = S. cerevisiae deletion strains, locus YNL224C, strain SQS1, stronger effect = lower value
[19] = S. cerevisiae deletion strains, locus YOR083W, strain WHI5 (second series), stronger effect = lower value

Measured: normalized growth

C#CCOS(=O)OC1CCCCC1Oc1ccc(C(C)(C)C)cc1 (stereo unspecified)
inactive: [1] 1.01 | S. cerevisiae deletion strains, locus YBR021W, strain FUR4, stronger effect = lower value 1.03 | S. cerevisiae deletion strains, locus YBR229C, strain ROT2, stronger effect = lower value 1.02 | S. cerevisiae deletion strains, locus YCL029C, strain bik1, stronger effect = lower value 1.01 | S. cerevisiae deletion strains, locus YDL035C, strain GPR1, stronger effect = lower value 1 | S. cerevisiae deletion strains, locus YDL074C, strain BRE1, stronger effect = lower value 1.07 | S. cerevisiae deletion strains, locus YDL101C, strain DUN1, stronger effect = lower value 1.02 | S. cerevisiae deletion strains, locus YDL134C, strain PPH21, stronger effect = lower value 1.02 | S. cerevisiae deletion strains, locus YDL185W, strain tfp1, stronger effect = lower value 0.982 | S. cerevisiae deletion strains, locus YDL192W, strain arf1, stronger effect = lower value 1 | S. cerevisiae deletion strains, locus YDR101C, strain arx1, stronger effect = lower value 0.987 | [2] 1.02 | S. cerevisiae deletion strains, locus YDR162C, strain NBP2, stronger effect = lower value 1.02 | S. cerevisiae deletion strains, locus YDR318W, strain mcm21, stronger effect = lower value 1 | S. cerevisiae deletion strains, locus YDR388W, stronger effect = lower value 0.994 | S. cerevisiae deletion strains, locus YDR502C, strain sam2, stronger effect = lower value 0.993 | S. cerevisiae deletion strains, locus YEL061C, strain CIN8, stronger effect = lower value 1.01 | S. cerevisiae deletion strains, locus YER110C, stronger effect = lower value 0.998 | S. cerevisiae deletion strains, locus YER155C, strain BEM2, stronger effect = lower value 1.02 | S. cerevisiae deletion strains, locus YER167W, strain BCK2, stronger effect = lower value 1.01 | S. cerevisiae deletion strains, locus YGL078C, strain dbp3, stronger effect = lower value 0.977 | S. cerevisiae deletion strains, locus YGL086W, strain mad1, stronger effect = lower value 1 | S. cerevisiae deletion strains, locus YGL248W, strain PDE1, stronger effect = lower value 1.02 | [3] 1.02 | S. cerevisiae deletion strains, locus YGR135W, strain pre9, stronger effect = lower value 1 | [4] 1.04 | S. cerevisiae deletion strains, locus YGR252W, strain gcn5, stronger effect = lower value 0.987 | S. cerevisiae deletion strains, locus YHR030C, strain SLT2, stronger effect = lower value 1.02 | S. cerevisiae deletion strains, locus YHR079C, strain IRE1 (second series), stronger effect = lower value 0.994 | S. cerevisiae deletion strains, locus YHR094C, strain hxt1, stronger effect = lower value 0.988 | S. cerevisiae deletion strains, locus YHR129C, strain ARP1, stronger effect = lower value 1.02 | S. cerevisiae deletion strains, locus YHR200W, strain rpn10, stronger effect = lower value 0.99 | S. cerevisiae deletion strains, locus YIL066C, strain RNR3, stronger effect = lower value 1.02 | S. cerevisiae deletion strains, locus YIL073C, strain SPO22, stronger effect = lower value 1.01 | S. cerevisiae deletion strains, locus YIL125W, strain kgd1, stronger effect = lower value 0.988 | S. cerevisiae deletion strains, locus YIR030C, strain dcg1, stronger effect = lower value 0.984 | S. cerevisiae deletion strains, locus YJL095W, strain BCK1, stronger effect = lower value 1.02 | S. cerevisiae deletion strains, locus YJL134W, strain LCB3, stronger effect = lower value 1.01 | S. cerevisiae deletion strains, locus YJL168C, strain set2, stronger effect = lower value 0.989 | S. cerevisiae deletion strains, locus YJL187C, strain SWE1 (second series), stronger effect = lower value 1.02 | S. cerevisiae deletion strains, locus YJR043C, strain POL32, stronger effect = lower value 1.01 | [5] 1.04 | S. cerevisiae deletion strains, locus YKL009W, strain mrt4, stronger effect = lower value 0.971 | S. cerevisiae deletion strains, locus YKL068W, stronger effect = lower value 0.994 | S. cerevisiae deletion strains, locus YKL085W, strain MDH1 (second series), stronger effect = lower value 0.988 | S. cerevisiae deletion strains, locus YKL085W, strain MDH1, stronger effect = lower value 0.988 | S. cerevisiae deletion strains, locus YKL190W, strain CNB1, stronger effect = lower value 1 | S. cerevisiae deletion strains, locus YKR001C, strain vps1, stronger effect = lower value 0.993 | S. cerevisiae deletion strains, locus YLR039C, strain RIC1, stronger effect = lower value 1.04 | S. cerevisiae deletion strains, locus YLR058C, strain SHM2, stronger effect = lower value 1.02 | S. cerevisiae deletion strains, locus YLR102C, strain apc9, stronger effect = lower value 0.983 | S. cerevisiae deletion strains, locus YLR262C, strain YPT6, stronger effect = lower value 1.05 | S. cerevisiae deletion strains, locus YLR268W, strain sec22, stronger effect = lower value 0.999 | S. cerevisiae deletion strains, locus YLR330W, strain CHS5, stronger effect = lower value 1.02 | S. cerevisiae deletion strains, locus YLR342W, strain FKS1 (second series), stronger effect = lower value 1.01 | S. cerevisiae deletion strains, locus YLR371W, strain rom2, stronger effect = lower value 0.983 | S. cerevisiae deletion strains, locus YLR418C, strain cdc73, stronger effect = lower value 1.02 | S. cerevisiae deletion strains, locus YML016C, strain PPZ1, stronger effect = lower value 1.02 | S. cerevisiae deletion strains, locus YML032C, strain rad52, stronger effect = lower value 0.986 | S. cerevisiae deletion strains, locus YML124C, strain tub3, stronger effect = lower value 0.995 | S. cerevisiae deletion strains, locus YMR078C, strain ctf18, stronger effect = lower value 0.996 | S. cerevisiae deletion strains, locus YMR223W, strain ubp8, stronger effect = lower value 1 | [6] 1.03 | [7] 1.02 | S. cerevisiae deletion strains, locus YNL067W, strain RPL9B, stronger effect = lower value 1.02 | [8] 1.02 | [9] 1.02 | S. cerevisiae deletion strains, locus YNL233W, strain BNI4, stronger effect = lower value 1.03 | S. cerevisiae deletion strains, locus YNL250W, strain rad50, stronger effect = lower value 0.992 | S. cerevisiae deletion strains, locus YNL271C, strain bni1, stronger effect = lower value 0.978 | S. cerevisiae deletion strains, locus YNL298W, strain CLA4, stronger effect = lower value 0.998 | S. cerevisiae deletion strains, locus YNL307C, strain MCK1, stronger effect = lower value 0.992 | [10] 1.02 | S. cerevisiae deletion strains, locus YNR052C, strain pop2, stronger effect = lower value 0.987 | S. cerevisiae deletion strains, locus YOL006C, strain TOP1, stronger effect = lower value 1.07 | S. cerevisiae deletion strains, locus YOL012C, strain htz1 0.994 | S. cerevisiae deletion strains, locus YOL147C, strain pex11, stronger effect = lower value 0.994 | S. cerevisiae deletion strains, locus YOR061W, strain CKA2, stronger effect = lower value 1.01 | S. cerevisiae deletion strains, locus YOR069W, strain VPS5, stronger effect = lower value 1 | S. cerevisiae deletion strains, locus YOR136W, strain idh2, stronger effect = lower value 0.992 | S. cerevisiae deletion strains, locus YOR144C, strain elg1, stronger effect = lower value 0.996 | S. cerevisiae deletion strains, locus YOR184W, strain ser1, stronger effect = lower value 0.964 | S. cerevisiae deletion strains, locus YOR316C, strain cot1, stronger effect = lower value 0.996 | [11] 1.05 | [12] 1.03 | S. cerevisiae deletion strains, locus YPR119W, strain clb2, stronger effect = lower value 0.997 | S. cerevisiae deletion strains, locus YPR141C, strain kar3, stronger effect = lower value 0.99 | S. cerevisiae deletion strains, locus YPR163C, strain tif3, stronger effect = lower value 0.999 | S. cerevisiae deletion strains, locus YPR167C, strain met16, stronger effect = lower value 0.994 | S. cerevisiae deletion strains, strain wtn01, stronger effect = lower value 0.991 | S. cerevisiae strains, strain wild type, stronger effect = lower value 1.01

CC(C)C[C@H](NC(=O)C1OC1C(=O)O)C(=O)NCCCCN=C(N)N (stereo partly specified)
inactive: [1] 1.01 | [13] 0.949 | S. cerevisiae deletion strains, locus YCL061C, strain MRC1 (second series), stronger effect = lower value 0.993 | [2] 0.989 | [14] 1.01 | [15] 0.985 | [3] 0.988 | [4] 1.04 | [6] 0.997 | [8] 0.998 | [16] 0.984 | [17] 0.971 | [18] 1.01 | [19] 0.979 | [11] 1.02 | [12] 0.995

CC(=O)/C(C)=N\O
inactive: [13] 0.972 | [2] 0.972 | [14] 1.07 | [15] 0.994 | [3] 1 | [5] 0.987 | [7] 1.07 | [8] 0.983 | [9] 0.979 | [16] 0.978 | [17] 1 | [18] 1.01 | [10] 1 | [19] 0.986
